From PubChem BioAssay AID686978 (National Center for Advancing Translational Sciences (NCATS), 2013)
The campaign covered roughly 420,000 compounds. About 64,000 (15%) were called active. Inconclusive results (about 27%) are left out. Not all results are given here. A number with no mark means an inactive call. Calls come from the whole dose curve; as a rule, active = well fitted inhibition curve with a large enough effect; inconclusive = small, poorly fitted or top-dose-only effect; inactive = flat fitted curve, though single readings scatter.

Assay: qHTS for Inhibitors of human tyrosyl-DNA phosphodiesterase 1 (TDP1): qHTS in cells in absence of CPT; note: nearly all actives have a fitted effect of over 55% in size
Settings: DT40 Tdp1-/- hTDP1 cells, no CPT, ATP luminescence, 48 h; activity change, negative = growth inhibition: at 46.2 µM (top of the series)
How it was run: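 Camptothecin absent (DMSO only). Human TDP1-complemented DT40 knockout cells, 400 cells/well, 37 °C for minimum 48 hr; ATP measured via CellTiter-Glo, 30 min dark incubation, luminescence.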
% is set by controls: 0 for no effect and ±100 for the full control effect; potency is the fitted concentration of half-maximal effect.

| SMILES | activity change, negative = growth inhibition [%] | Potency |
| --- | --- | --- |
| Cc1ccc(N2C(=O)C(Cc3ccccc3)NC2=S)cc1 (stereo not drawn) | -9.36 |  |
| Cc1cc(C)cc(NC(=O)N(C)Cc2ccccc2)c1 | -6.83 |  |
| COc1ccccc1CCNC(=O)CSc1nnc2ccc(-c3cccnc3)nn12 | 9.51 |  |
| CCOC(=O)C1CCN(c2c(Nc3cc(C)cc(C)c3)c(=O)c2=O)CC1 |  | 16.4 µM (active) |
| Cc1ccc(S(=O)(=O)CCC(=O)OCC(=O)NCCc2ccc(S(N)(=O)=O)cc2)cc1 | 0.283 |  |
| CCCCOCCCNC(=O)C[C@@H]1C[C@@]2(C(=O)OC)CCCCC=C2N(CCC2=CCCCC2)C1=O |  | 23.1 µM (active) |
| COc1ccc(S(=O)(=O)N2CCOCC2)cc1C(=O)NC1CCCCC1 | -6.05 |  |
| CCCc1nc2ccccc2c(=O)n1/N=C/c1ccc(O)c(O)c1 |  | 16.4 µM (active) |
| CCC(C)N(C)C1CCN(C(=S)Nc2ccc(OC)cc2)CC1 (stereo not drawn) | -3.26 |  |
| NS(=O)(=O)c1ccc(CCNC(=O)CN2C(=O)c3ccccc3S2(=O)=O)cc1 | 4.21 |  |
| CCOc1ccc(-c2nc(N)ncc2-c2ccccc2OC)c(O)c1 | -77.4 |  |
| Cc1c(CN2CCC(C)CC2)c(=O)n(-c2ccccc2)n1C | 0.472 |  |
| CCOc1ccc(-n2cnc3c(=O)[nH]c(N)nc32)cc1 | 3.61 |  |
| COc1ccc(CN(CC(=O)NC2CCCC2)C(=O)CCC(=O)Nc2cc(C)on2)cc1 | -10.2 |  |
| Fc1ccc(/C=N/Nc2nc(-c3cccnc3)nc3ccccc23)cc1 |  | 16.4 µM (active) |
| O=C1NC(c2ccccc2)Oc2ccccc21 (stereo not drawn) | -0.613 |  |
| O=C(NC12CC3CC(CC(C3)C1)C2)N1CCCC(CO)C1 (stereo not drawn) | -5.39 |  |
| COc1ccccc1NC(=O)C1=C(C)Nc2nnnn2C1c1cccc(Br)c1 (stereo not drawn) | 5.32 |  |
| Cc1ccc(C)c(Cn2nnc3c(=O)[nH]c(C(=O)Nc4ccc(F)cc4)nc32)c1 |  | 16.4 µM (active) |
| CC(=O)NCCC(=O)Nc1cc(S(=O)(=O)N2CCOCC2)ccc1N1CCOCC1 | 4.67 |  |
| CC(=O)c1cccc(-n2nnnc2SCC(=O)NNC(=O)C2CCCCC2)c1 | 5.14 |  |
| CC(=O)N1CCc2ccc(N)cc21 | -7.03 |  |
| Cc1ccc(S(=O)(=O)CC(=O)Nc2c(C)n(C)n(-c3ccccc3)c2=O)cc1 | 20.7 |  |
| C(=N/N1CCN(c2ccccc2)CC1)/c1cccs1 | -14.1 |  |

| SMILES | activity change, negative = growth inhibition [%] | Potency |
| --- | --- | --- |
| CCOC(=O)c1ccccc1NC(=S)N1CCC(C(N)=O)CC1 | -1.16 |  |
| CC(Cc1cccs1)NC(=O)NC1CCCCC1 (stereo not drawn) | -4.59 |  |
| COc1ccc(Cc2nnc(NS(=O)(=O)Cc3ccccc3)s2)cc1 | 6.02 |  |
| C/C(=N\NC(=O)c1cccc([N+](=O)[O-])c1)c1cccnc1 | 9.04 |  |
| CCOc1cc2[nH]c(=S)n(Cc3ccc(C(=O)NCCOC)cc3)c(=O)c2cc1OCC | -12.9 |  |
| CC1Cc2cc(/C(O)=C3\C(=O)C(=O)N(Cc4cccnc4)C3c3ccccc3F)ccc2O1 (stereo not drawn) | 37.3 |  |
| Cc1ccc(S(=O)(=O)NC(C(=O)N2CCOCCOCCOCCOCC2)c2ccccc2)cc1 (stereo not drawn) | -13.9 |  |
| COc1ccc(NC(=O)C2(C)Cc3c(-c4cccc(NC(C)=O)c4)ccnc3O2)cc1 (stereo not drawn) |  | 1.16 µM (active) |
| CCN1CCN(CC(=O)c2cc(OC)c(OC)c(OC)c2)CC1 | -11.6 |  |
| COc1cc(C2CC(=O)Oc3cc(OC)c(OC)c(OC)c32)cc(OC)c1OC (stereo not drawn) | -15.9 |  |
| COc1cccc(CNC(=O)c2cccnc2Sc2ccc(Cl)cc2)c1 | 16.2 |  |
| CCn1c(CNC(=O)c2ccc(OC)c(OC)c2)nnc1SCC(=O)Nc1ccccc1 | 15.1 |  |
| C/C(CC(=O)NC(C)(C)C)=N\NC(=O)c1ccco1 | 3.84 |  |
| CCOC(=O)c1c(S(=O)(=O)N2CCCC(C(=O)NCc3cccc(C)c3)C2)c(C)n(C)c1C (stereo not drawn) | -4.19 |  |
| O=C(CSc1nnc(Nc2ccccc2F)s1)NC1CCCC1 | -13.1 |  |
| CCc1ccccc1N1C(=O)C2C3CC(=O)C(c4ccccc43)C2C1=O (stereo not drawn) | 18.8 |  |
| Cn1c(SCC(=O)N2CCCCC2)nc2c(c1=O)SCC2 | 4.08 |  |
| O=C(Nc1ccccc1)Nc1ccccc1C(=O)NCc1ccco1 | -17.1 |  |
| O=C(Oc1ccccc1Cl)c1ccc(N2CCOCC2)c([N+](=O)[O-])c1 | -15.9 |  |
| CCc1nnc(NC(=O)c2sc3nc(C)cc(COC)c3c2N)s1 | -9.29 |  |
| CN(CCOc1ccccc1)C(=O)c1cc(COc2c(F)cccc2F)on1 | -24.9 |  |
| c1cc(-n2cnnn2)ccc1NC1=NCCC1 | 1.89 |  |
| COC(=O)Cc1cnc(NC(=O)CSc2nc(C(C)C)cc(=O)[nH]2)s1 | 2.03 |  |
| CC1CCN(C2=NC(=O)/C(=C/c3cn[nH]c3-c3ccccc3)S2)CC1 |  | 14.6 µM (active) |

| SMILES | activity change, negative = growth inhibition [%] | Potency |
| --- | --- | --- |
| CCOC(=O)C1CCN(C(c2ccc(F)cc2)c2sc3nc(-c4ccco4)nn3c2O)CC1 (stereo not drawn) | -15.8 |  |
| CCc1nnc(NC(=O)CCC(=O)NCc2ccccc2OC)s1 | 5.54 |  |
| O=C(c1cc2ccccc2s1)N1CCN(c2ccccn2)CC1 | -1.53 |  |
| CC(C)C(=O)OCC(=O)Nc1ccc2c(c1)CCC2 | 1.2 |  |
| COc1ccc(C2(CNC(=O)Cc3ccc(OC)c(OC)c3)CCCC2)cc1 |  | 20.6 µM (active) |
| COc1ccccc1OCCOc1ccc(/C=N/n2cnnc2)cc1 | -6.26 |  |
| CC(=O)c1cccc(NC(=O)Nc2ccc(C)cc2)c1 | -22.1 |  |
| N#CCc1ccc(NC(=O)c2ccccc2C(=O)Nc2ccc(CC#N)cc2)cc1 | -5.04 |  |
| COc1ccc(NC(=O)NCc2ccc3c(c2)OCO3)c(OC)c1 | 2.84 |  |
| COc1ccc(C(=O)N(Cc2ccc(N(C)C)cc2)C2CCS(=O)(=O)C2)cc1 (stereo not drawn) | -15 |  |
| Cc1cc(C(=O)CSc2nc(N)cc(=O)[nH]2)c(C)n1Cc1ccco1 |  | 0.82 µM (active) |
| Cc1c2cnn(CC(=O)NCc3ccccn3)c(=O)c2c(C)n1Cc1ccc(Cl)cc1 | -21.2 |  |
| O=C(NCc1ccc(Cl)cc1)C1CCN(S(=O)(=O)c2cccs2)CC1 |  | 23.1 µM (active) |
| O=c1ccn([C@@H]2O[C@H](COP(=O)(O)OP(=O)(O)OP(=O)(O)O)[C@@H](O)[C@H]2O)c(=O)[nH]1 | -7.87 |  |
| Cc1cc(C)c(C(=O)CSc2nc(C)cc(=O)[nH]2)c(C)c1 | -5.13 |  |
| O=[N+]([O-])c1ccccc1/C=C/CN1CCC(O)CC1 | 10.5 |  |
| CC(=O)N1c2ccc(S(=O)(=O)N3CCCC(C(=O)Nc4cccc(F)c4)C3)cc2CC1C (stereo not drawn) |  | 29.1 µM (active) |
| O=C(NC(=S)NC1CCCCC1)c1ccc(Cl)cc1 | -24.8 |  |
| COc1ccccc1N1CCN(C(=O)c2ccc(Cl)c(S(=O)(=O)N3CCCC3)c2)CC1 |  | 18.4 µM (active) |
| CC(C)c1ccc(N2CC(C(=O)Nc3nccs3)CC2=O)cc1 (stereo not drawn) | -19 |  |
| N#Cc1ccsc1NC(=O)CN1CCN(S(=O)(=O)c2cc(Cl)ccc2Cl)CC1 |  | 20.6 µM (active) |
| O=C(O)CSC(NC(=O)c1cccnc1)(C(F)(F)F)C(F)(F)F | -1.73 |  |
| CCOC(=O)C1=CCC2C(=O)N(Cc3ccccc3)C(=O)C12 (stereo not drawn) | -11.7 |  |
| COc1ccc(NC(=O)c2ccccc2CC[N+](=O)[O-])cc1 | 1.08 |  |

| SMILES | activity change, negative = growth inhibition [%] | Potency |
| --- | --- | --- |
| CCOc1ccc(C(C)NC(=O)CN2C(=O)NC3(CCCCC3)C2=O)cc1OCC (stereo not drawn) | 3.71 |  |
| CCN(C(=O)COC(=O)Cc1c(F)cccc1Cl)c1c(N)n(Cc2ccccc2)c(=O)[nH]c1=O | -19.8 |  |
| Cc1nn(C)c(Cl)c1CN1CCC(n2nccc2NC(=O)C2CCCC2)CC1 | 11.6 |  |
| CCCOn1c(-n2nc(C)cc2C)nc2ccccc2c1=O | -8.69 |  |
| COc1ccc(NC(=O)CCNC(=O)Cn2cnc3sc4c(c3c2=O)CCCC4)cc1OC | -4.24 |  |
| CCOC(=O)c1cnc(SCC(=O)Nc2ccccc2C(=O)OC)nc1N |  | 23.1 µM (active) |
| Cc1ccc2c(c1)N(CC(=O)NCC1CCCO1)C(=O)CO2 (stereo not drawn) | 2.23 |  |
| CC1(c2ccc3ccccc3c2)NC(=O)N(CC(N)=O)C1=O (stereo not drawn) | 16.1 |  |
| C[C@H](NC(=O)c1[nH]cnc1C(=O)Nc1nccs1)c1ccccc1 | -19.2 |  |
| CCOC(=O)CC1(NC(=O)c2cc(COc3cncc(Cl)c3)on2)CCCCC1 |  | 20.6 µM (active) |
| Cc1ccc(S(=O)(=O)N2CCC(C(=O)N3CCCCCCC3)CC2)cc1 |  | 20.6 µM (active) |
| NC(=O)NC(=O)C(OC(=O)CCNS(=O)(=O)c1ccccc1)c1ccccc1 (stereo not drawn) | 2.11 |  |
| CC(C)(C)OC(=O)N1CCC(C(=O)Nc2cccc(C(=O)NCCc3ccccc3)c2)CC1 |  | 14.6 µM (active) |
| CC(C)C[C@H]1CN([C@@H](CC(C)C)CN2CCC[C@@H]2CN2C(=O)C(=O)NC[C@@H]2Cc2ccccc2)C(=O)C(=O)N1CCc1ccccc1 |  | 16.4 µM (active) |
| C/C(=C\C(=O)c1ccccc1)Nc1cccc(O)c1 | -19.5 |  |
| O=C(Oc1cccc(N2C(=O)C3C4c5ccccc5C(c5ccccc54)C3C2=O)c1)c1ccco1 (stereo not drawn) |  | 29.1 µM (active) |
| CC(C)=CCN1CCN(Cc2cc3ccccc3[nH]2)CC1CCO (stereo not drawn) | 12.1 |  |
| Cc1ccc2cccc(O)c2[n+]1[O-] | -8.39 |  |
| Cc1ccc(C(=O)N/N=C/c2cccc3ccccc23)cn1 | -2.46 |  |
| CCCCOCCCNC(=O)C[C@@H]1C[C@@]2(C(=O)OCC)CCCC=C2N(CCC2=CCCCC2)C1=O |  | 18.4 µM (active) |
| CCOC(=O)c1ccc(NC(=S)Nc2cc(C)cc(C)n2)cc1 | -23 |  |
